Screening data (PubChem)
TDP1 block: blocks human tyrosyl-DNA phosphodiesterase 1 | Q9NUW8 | recombinant TDP1, AlphaScreen DNA substrate cleavage | Potency, µM (doses to about 130 µM), for inactives: top-dose activity change, negative = inhibition, usual class: inhibitors | 0.28% of 350,000 active; also: potency is read from the fitted curve at half-maximal effect; % is scaled to controls: 0 for no effect and ±100 for the full control effect; nearly all actives have a fitted effect of over 40% in size
Target sequence (Q9NUW8 whole entry, looked up): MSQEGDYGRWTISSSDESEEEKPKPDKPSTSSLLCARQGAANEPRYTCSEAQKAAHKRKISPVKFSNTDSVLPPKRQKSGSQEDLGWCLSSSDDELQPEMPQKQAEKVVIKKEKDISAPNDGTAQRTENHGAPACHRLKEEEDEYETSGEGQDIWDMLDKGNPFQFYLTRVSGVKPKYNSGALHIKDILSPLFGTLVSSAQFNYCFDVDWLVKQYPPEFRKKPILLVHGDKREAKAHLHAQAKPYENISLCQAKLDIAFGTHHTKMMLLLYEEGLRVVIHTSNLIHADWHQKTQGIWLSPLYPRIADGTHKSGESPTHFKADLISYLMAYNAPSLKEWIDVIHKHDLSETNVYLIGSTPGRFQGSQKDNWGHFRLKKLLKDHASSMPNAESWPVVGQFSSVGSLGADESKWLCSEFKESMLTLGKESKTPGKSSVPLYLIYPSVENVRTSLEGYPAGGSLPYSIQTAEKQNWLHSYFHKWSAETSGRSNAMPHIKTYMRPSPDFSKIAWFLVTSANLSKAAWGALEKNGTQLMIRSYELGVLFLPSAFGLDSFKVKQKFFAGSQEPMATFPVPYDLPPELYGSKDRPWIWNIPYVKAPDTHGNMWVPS
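AlphaScreen read-out: signal falls as enzyme removes the 3' tyrosine-FITC from a 5'-biotinylated DNA oligo (15 nM, 5 min, RT). Enzyme was E. coli-made recombinant Tdp1 at 1 nM, exposed to compound for 15 min beforehand; beads 10 ug/ml, 10 min.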
IL1B secr inh: blocks inflammasome-driven IL-1 beta release. THP-1 LPS/ATP IL-1B secretion, AlphaLISA, 16 h; hits give low values. activity change, % at 57.5 µM. 4.7% of 360,000 active. AID 743279; in the data active = activity change below about -50%; inconclusive = mostly about -30% to -49%; also: % is scaled to controls: 0 for no effect and ±100 for the full control effect
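THP-1 cells pretreated 1 hr with compounds (up to 57.5 uM final), then stimulated with LPS (250 ng/mL final) plus ATP (1.25 mM final); secreted IL-1B measured by AlphaLISA after 16 hr, decreased signal indicating inhibition.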
TGFb inhibitor: inhibitors of TGF-b signaling; HepG2 CAGA-GFP TGF-b/SMAD3 reporter, GFP fluorescence, 18 h; TGF-beta stimulated, 500 pg/mL final; Potency, µM (highest dose often 46.1 µM), without a hit: top-dose activity, negative = inhibition, most hits filed as inhibitors; 1.2% of 410,000 active; AID 588855; also: potency is read from the fitted curve at half-maximal effect; % is scaled to controls: 0 for no effect and ±100 for the full control effect; nearly all actives have a fitted effect of over 65% in size
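HEPG2 CAGA-GFP, 1000 cells/well; 2 h settle, 37 C; cpd via pin tool; TGF-b 500 pg/mL final; 18 h, 37 C; GFP imaging ex488/em500-530; %Activity normalised to -TGF-b and +DMSO controls; CRC fit, curve class.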
TDP1 cell noCPT: qHTS for Inhibitors of human tyrosyl-DNA phosphodiesterase 1 (TDP1): qHTS in cells in absence of CPT; DT40 Tdp1-/- hTDP1 cells, no CPT, ATP luminescence, 48 h; 15% of 420,000 active; AID 686978, 2013; Potency, µM (doses to about 46.2 µM), for inactives: at the top dose activity change, negative = growth inhibition, hits mostly inhibitors; also: potency is read from the fitted curve at half-maximal effect; % is scaled to controls: 0 for no effect and ±100 for the full control effect; nearly all actives have a fitted effect of over 55% in size
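Stably hTDP1-transfected Tdp1-null chicken DT40 cells were treated with library compounds minus camptothecin and grown for at least 48 hr at 37 °C, after which cellular ATP was quantified by luminescence.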
HepG2 tox: counter-screen for TGF-b inhibitors: cytotoxicity in HepG2 cells; HepG2 CAGA-GFP viability, ATP luminescence, 18 h; Potency, µM (doses to about 46.1 µM), inactives show at the highest dose activity change, negative = cytotoxicity, actives largely listed as cytotoxic; 0.76% of 410,000 active; also: potency is read from the fitted curve at half-maximal effect
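CellTiter-Glo luminescence gave cytotoxicity after 18 hours at 37 degrees C. The cells were HepG2 CAGA-GFP in 1% FBS DMEM, stimulated with 500 pg/mL TGF-beta after compound addition. %Activity was normalised to no-cell wells (complete cell-killing) and DMSO (no toxicity), and curves were fitted and classified.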
DT40 TDP1 CPT: DT40-hTDP1 cell growth loss with CPT. chicken DT40 Tdp1-/-;hTDP1 cells + 20 nM CPT, ATP luminescence, 48 h. Potency, µM (highest dose often 46.2 µM), inactives show at the highest dose activity change, negative = growth inhibition, usual class: inhibitors. 12% of 420,000 active; also: potency is read from the fitted curve at half-maximal effect; % is scaled to controls: 0 for no effect and ±100 for the full control effect; nearly all actives have a fitted effect of over 55% in size
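Chicken DT40 Tdp1-/- cells stably complemented with human TDP1 were seeded at 400 cells/well in medium containing 20 nM camptothecin, exposed to pin-transferred compounds, and grown at 37 °C for at least 48 hr. Viability was read as ATP luminescence.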
The depositor's hits bear a star; ? = inconclusive; / = no result given; ! = a repeat was not active; [ ] = another dose, or the depositor's remark. Only some compounds are listed: those with a hit (about 18% of all), similar ones and a draw of the others. Unless noted, calls follow the shape of the dose curve; as a rule, active = well fitted curve in the direction sought with a large enough effect; inconclusive = small, poorly fitted or top-dose-only effect, or another doubt; inactive = no such curve, though single readings can be large; an effect the other way counts as inactive or inconclusive.

SMILES	TDP1 block	IL1B secr inh	TGFb inhibitor	TDP1 cell noCPT	HepG2 tox	DT40 TDP1 CPT
COc1ccc(-n2c(-c3ccccc3)nnc2-c2ccc(Cl)cc2)cc1	0.0%	0.0	5.5%	?	-1.9%	-11.9%
O=C(c1cccnc1)C1CCCN(Cc2ccc3c(c2)CN(C(=O)c2cn4ccccc4n2)CCO3)C1 (stereo not given)	/	/	/	?	/	-2.8%[9.04 µM]
CCN(CC)C(=O)CN1C(=O)/C(=C/c2ccccc2)SC1=S	/	-62.1*	-9.4%	14.6µM*	-26.3%	18.4µM*
COc1cc(-c2noc(CN3CCN(c4ccccc4)CC3)n2)cc(OC)c1OC	9.0%	/	?	20.6µM*	-47.2%	?
COc1cccc(N/C=C(\C#N)c2ccc(OCCCF)cc2)c1	6.6%	-51.8*	-15.8%	?	-27.4%	18.4µM*
CC1CCN(S(=O)(=O)c2ccc3c(c2)CCN3)CC1	2.6%	/	20.1%	-22.1%	4.3%	-12.1%
CCC1CC=CC2C1C(=O)N(Cc1ccccc1)C2c1ccc(OC)c(Cl)c1 (stereo not given)	2.6%	/	?	/	-29.5%	/
CCN(Cc1ccncc1)C(=O)CC1C(=O)NCCN1Cc1ccc(F)c(F)c1 (stereo not given)	/	0.0	4.0%	-11.9%	3.1%	?
Cc1cccc(NC(=O)C2CCCN2C(=O)OCc2ccccc2)c1 (stereo not given)	-0.3%	-6.5	0.7%	0.058µM*	-9.3%	-33.6%
COc1cc(NC(=O)c2cc3ccccc3cc2OC)ccc1NC(=O)c1cccs1	0.2%	-69.3*	-0.1%	13µM*	-6.4%	23.1µM*
O=C1c2[nH]nc(-c3ccccc3O)c2C(c2ccc(F)cc2)N1CC1CCCO1 (stereo not given)	4.2%	-5.7	-10.8%	?	-33.9%	?
Cc1ccc(S(=O)(=O)N2CCOCC2)cc1N/N=C(\C#N)c1nc2ccccc2[nH]1	2.7%	2.0	-10.4%	25.9µM*	-25.9%	?
O=C(Nc1nc2ccc(S(=O)(=O)N3CCCC3)cc2s1)C1CCCCC1	9.1%	-4.9	?	4.61µM*	-9.3%	2.59µM*
Cc1ccc(C)c(S(=O)(=O)c2cn(Cc3ccccc3)c3cc(N4CCCC4)c(F)cc3c2=O)c1	1.2%	/	?	?	-12.2%	?
CCCCc1oc2ccccc2c1C(=O)c1cc(I)c(N(CC)CCOCC)c(I)c1	5.4%	/	?	4.47µM*	-69.5%	7.08µM*
Cc1ccc2nc(N(CCCN(C)C)C(=O)c3ccc(Br)s3)sc2c1	-2.3%	-78.7*	?	23.1µM*	12.6µM*!	?
CCCCN(C)CCNC(=O)c1cc2c(=O)n(C)c3ccccc3c2n1C	0.0%	/	?	23.1µM*	-29.3%	?
O=C(Cc1ccc(F)cc1)Nc1cccc(-c2nc3cccnc3s2)c1	5.7%	/	0.1%	-7.2%	-3.4%	-10.2%
CCCNC(=O)c1ccc(S(=O)(=O)c2ccc(OC)cc2)c([N+](=O)[O-])c1	/	-92.4*	0.0%	4.11µM*	11.3%	5.17µM*
Cc1nc(CCNC(=O)c2cc(COc3ccc(F)cc3Cl)on2)sc1C	/	?	?	?	-63.1%	?
CC(=O)Nc1ccc(NC(=O)c2ccc3c(c2)NC(=O)c2ccccc2S3)cc1	-1.0%	/	-7.9%	5.5%	6.7%	-15.0%
